According to the supplement of paper PMC12494721:
Counter-ions that a name gives are not always drawn.

Experiments:
Settings in all cases: 20 µM; incubation time: 27 h, anaerobic, 37 °C;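 for the amine columns active = adjusted P below 0.05 in both replicates with a change the same way and a mean fold change under 0.8 or over 1.25; inactive = the rest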
[1] = tested on: Clostridium sporogenes DSM 1664; assay: growth (OD595) fold change vs plate DMSO controls (fold change (ratio)); higher = more growth
How it was run: (§1)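 Growth is the fold change relative to the median of plate DMSO controls. Readings came from anaerobic mGAM cultures in 96-well plates grown for 27 h at 37 °C and read at 595 nm. They were blank-subtracted, corrected for compound background with 20 µM compound solutions in water, and converted to OD with a calibration factor of 5. Values are means of 2 biological replicates, and fold changes above 1.5 were set to NA.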

[2] = tested on: Escherichia coli IAI1; assay: as above
How it was run: as §1

[3] = tested on: Klebsiella aerogenes DSM 30053; assay: as above
How it was run: as §1

[4] = tested on: Ruminococcus gnavus DSM 108212; assay: as above
How it was run: as §1

[5] = tested on: Klebsiella aerogenes DSM 30053; assay: fold change of Histamine concentration vs plate DMSO controls (fold change (ratio)); higher = more amine produced, active = hit call of the paper (significant change in both replicates, either direction)
How it was run: (§2)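 In 80 µL wells, cultures of four gut bacterial strains in mGAM started at OD 0.1 before a 1:1 dilution and grew anaerobically at 37 °C for 27 h. Compounds were added to 20 µM final, except sweeteners at 50 µM final. After extraction of whole cultures with cold acetonitrile/methanol plus 0.1% formic acid and centrifugation, amines were measured by LC–triple-quadrupole MS in dynamic MRM mode against external calibration curves, with within-batch drift correction. Values give fold change over DMSO controls on the same plate, averaged across 2 biological replicates.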

[6] = tested on: Clostridium sporogenes DSM 1664; assay: fold change of Tryptamine concentration vs plate DMSO controls (fold change (ratio)); higher = more amine produced, active = hit call of the paper (significant change in both replicates, either direction)
How it was run: as §2

[7] = tested on: Ruminococcus gnavus DSM 108212; assay: as above
How it was run: as §2

[8] = tested on: Escherichia coli IAI1; assay: fold change of Putrescine concentration vs plate DMSO controls (fold change (ratio)); higher = more amine produced, active = hit call of the paper (significant change in both replicates, either direction)
How it was run: as §2

[9] = tested on: Klebsiella aerogenes DSM 30053; assay: as above
How it was run: as §2

[10] = tested on: Escherichia coli IAI1; assay: fold change of Cadaverine concentration vs plate DMSO controls (fold change (ratio)); higher = more amine produced, active = hit call of the paper (significant change in both replicates, either direction)
How it was run: as §2

[11] = tested on: Klebsiella aerogenes DSM 30053; assay: as above
How it was run: as §2

[12] = tested on: Ruminococcus gnavus DSM 108212; assay: fold change of 2-Phenylethylamine concentration vs plate DMSO controls (fold change (ratio)); higher = more amine produced, active = hit call of the paper (significant change in both replicates, either direction)
How it was run: as §2

SMILES	growth [1]	growth [2]	growth [3]	growth [4]	fold change of Histamine concentration [5]	fold change of Tryptamine concentration [6]	fold change of Tryptamine concentration [7]	fold change of Putrescine concentration [8]	fold change of Putrescine concentration [9]	fold change of Cadaverine concentration [10]	fold change of Cadaverine concentration [11]	fold change of 2-Phenylethylamine concentration [12]
CNC(=O)Oc1cccc2ccccc12	1.12	0.98	1	0.969	0.989 (inactive)	0.933 (inactive)	0.989 (inactive)	1.06 (inactive)	1.01 (inactive)	0.965 (inactive)	1.01 (inactive)	0.97 (inactive)
C[C@]12CC[C@H](O)CC1=CC[C@@H]1[C@@H]2CC[C@]2(C)C(=O)CC[C@@H]12 [Prasterone]	1.17	1.01	1.04	1.07	0.984 (inactive)	0.972 (inactive)	0.985 (inactive)	1 (inactive)	0.999 (inactive)	1.05 (inactive)	0.991 (inactive)	1 (inactive)
CCCCC(C#N)(Cn1cncn1)c1ccc(Cl)cc1 (configuration not stated)	1.07	1.07	1.01	1.14	0.939 (inactive)	1.2 (inactive)	1.07 (inactive)	0.908 (inactive)	0.815 (inactive)	0.907 (inactive)	1.16 (inactive)	1.14 (inactive)
NCCc1c[nH]c2ccc(O)cc12 [Serotonin hydrochloride]	0.937	0.985	0.99	0.934	1.1 (inactive)	1.02 (inactive)	1 (inactive)	0.993 (inactive)	1.08 (inactive)	1.06 (inactive)	1.06 (inactive)	0.93 (inactive)
C#C[C@]1(O)CC[C@H]2[C@@H]3CCC4=CC(=O)CC[C@]4(C)[C@H]3CC[C@@]21C [Ethisterone]	0.939	1.07	1.01	0.986	1.05 (inactive)	1.02 (inactive)	1 (inactive)	1.03 (inactive)	1.04 (inactive)	0.988 (inactive)	0.997 (inactive)	1.04 (inactive)
O=[N+]([O-])c1ccc2ccc3cccc4ccc1c2c34 [1-Nitropyrene]	0.638	1.04	1	0.914	0.971 (inactive)	0.785 (inactive)	0.952 (inactive)	1.03 (inactive)	1 (inactive)	0.96 (inactive)	1.01 (inactive)	0.967 (inactive)
O=C(O)C(F)(F)C(F)(F)C(F)(F)C(F)(F)C(F)(F)C(F)(F)C(F)(F)C(F)(F)C(F)(F)F [PFDeA (Perfluorodecanoic acid)]	1.11	1.04	1.04	1.24	1.02 (inactive)	0.916 (inactive)	0.999 (inactive)	1.02 (inactive)	0.996 (inactive)	1.01 (inactive)	1 (inactive)	0.962 (inactive)
C#CCOc1ccc(CCNC(=O)C(OCC#C)c2ccc(Cl)cc2)cc1OC (configuration not stated)	1	1.06	1.03	0.954	0.95 (inactive)	0.986 (inactive)	0.989 (inactive)	1.05 (inactive)	1.01 (inactive)	0.933 (inactive)	1.01 (inactive)	0.964 (inactive)
CCC(C)(C)C(=O)OC1=C(c2ccc(Cl)cc2Cl)C(=O)OC12CCCCC2	1.09	1.08	1.01	1.05	0.967 (inactive)	1.05 (inactive)	1.03 (inactive)	1.02 (inactive)	0.996 (inactive)	0.997 (inactive)	1.03 (inactive)	1.05 (inactive)
C[C@]12Cc3c[nH]nc3C[C@@H]1CC[C@@H]1[C@@H]2CC[C@@]2(C)[C@H]1CC[C@]2(C)O [Stanozolol]	1.18	0.985	1.1	1.05	0.911 (inactive)	0.973 (inactive)	0.976 (inactive)	0.981 (inactive)	0.99 (inactive)	0.959 (inactive)	1.02 (inactive)	1 (inactive)
Nc1c([N+](=O)[O-])ccc(Oc2ccccc2)c1Cl	0.859	0.991	0.998	1.03	0.974 (inactive)	1.02 (inactive)	1.01 (inactive)	0.973 (inactive)	1.01 (inactive)	1.04 (inactive)	1.01 (inactive)	0.982 (inactive)
C=CC[C@]1(O)CC[C@H]2[C@@H]3CCC4=CC(=O)CCC4=C3C=C[C@@]21C [Altrenogest]	0.998	0.987	1.05	0.827	0.926 (inactive)	1.02 (inactive)	1 (inactive)	1.09 (inactive)	1.01 (inactive)	1.42 (inactive)	1.01 (inactive)	0.978 (inactive)
CC(C)N(C)S(=O)(=O)NC(=O)c1cc(-n2c(=O)cc(C(F)(F)F)n(C)c2=O)c(F)cc1Cl	0.954	0.981	1	1.03	0.99 (inactive)	1.03 (inactive)	0.884 (inactive)	0.983 (inactive)	0.985 (inactive)	1.01 (inactive)	0.993 (inactive)	0.819 (inactive)
COc1ccccc1N [o-Anisidine]	1.07	1.04	0.996	1.01	1.03 (inactive)	1.08 (inactive)	1 (inactive)	1 (inactive)	0.983 (inactive)	0.947 (inactive)	0.997 (inactive)	1.01 (inactive)
COc1ccc(OC)c(C(O)C(C)N)c1 (configuration not stated) [Methoxamine hydrochloride]	0.777	0.736	0.696	0.0622	1.06 (inactive)	1.07 (inactive)	0.161 (active)	1.05 (inactive)	1 (inactive)	0.968 (inactive)	0.988 (inactive)	0.165 (active)
CN(C)C(=O)Oc1cccc([N+](C)(C)C)c1 [Neostigmine bromide]	0.939	0.975	1.01	0.886	0.992 (inactive)	1.07 (inactive)	1.03 (inactive)	0.992 (inactive)	0.998 (inactive)	1.02 (inactive)	1 (inactive)	1.01 (inactive)
Cc1nc(N(C)C)nc(OC(=O)N(C)C)c1C	1.02	1	0.963	1.06	1.01 (inactive)	1.12 (inactive)	0.985 (inactive)	0.905 (inactive)	1 (inactive)	1.02 (inactive)	1 (inactive)	0.945 (inactive)
CC(O)(CS(=O)(=O)c1ccc(F)cc1)C(=O)Nc1ccc(C#N)c(C(F)(F)F)c1 (configuration not stated) [Bicalutamide]	1.06	1.01	1.08	1.15	0.914 (inactive)	1.09 (inactive)	1.06 (inactive)	1.08 (inactive)	0.973 (inactive)	1.01 (inactive)	1.02 (inactive)	1.04 (inactive)
CC(=O)O[C@H]1C[C@H](O[C@H]2[C@@H](O)C[C@H](O[C@H]3[C@@H](O)C[C@H](O[C@H]4CC[C@@]5(C)[C@H](CC[C@@H]6[C@@H]5C[C@@H](O)[C@]5(C)[C@@H](C7=CC(=O)OC7)CC[C@]65O)C4)O[C@@H]3C)O[C@@H]2C)O[C@H](C)[C@H]1O[C@@H]1O[C@H](CO)[C@@H](O)[C@H](O)[C@H]1O [Lanatoside C]	1.01	0.957	0.998	1.12	0.992 (inactive)	0.962 (inactive)	1.07 (inactive)	1.09 (inactive)	0.991 (inactive)	1.02 (inactive)	0.996 (inactive)	1.1 (inactive)
COc1cc(C)c(C(=O)c2c(OC)ccc(Br)c2C)c(OC)c1OC	1.04	1.05	1.04	1.1	0.967 (inactive)	0.978 (inactive)	1.01 (inactive)	1.02 (inactive)	1.02 (inactive)	1.07 (inactive)	1.01 (inactive)	1 (inactive)
CNC(C)(C)Cc1ccccc1 [Mephentermine hemisulfate]	1.05	0.976	0.99	0.991	0.952 (inactive)	1.04 (inactive)	1.24 (inactive)	1.03 (inactive)	0.952 (inactive)	0.943 (inactive)	1.01 (inactive)	1.38 (inactive)
CNC(=O)Oc1ccc2c(c1)[C@]1(C)CCN(C)[C@@H]1N2C [Eserine hemisulfate salt]	1.02	1.06	0.988	1.05	1.04 (inactive)	1.02 (inactive)	1.03 (inactive)	1.06 (inactive)	0.996 (inactive)	0.999 (inactive)	0.975 (inactive)	1.05 (inactive)
CN(C)[C@@H]1C(=O)C(C(N)=O)=C(O)[C@@]2(O)C(=O)C3=C(O)c4c(O)cccc4[C@@](C)(O)[C@H]3C[C@@H]12 [Tetracycline hydrochloride]	0.00861	0.0722	0.0623	0.735	0.0521 (active)	0.024 (active)	0.799 (inactive)	0.291 (inactive)	0.481 (inactive)	0.148 (active)	0.411 (inactive)	0.86 (inactive)
C[C@@H]1CC[C@H]2[C@@H](C)C(=O)O[C@@H]3O[C@@]4(C)CC[C@@H]1[C@]32OO4 [Artemisinin]	0.953	0.972	1.02	1.13	1.01 (inactive)	1.02 (inactive)	1.03 (inactive)	1.01 (inactive)	1.01 (inactive)	0.966 (inactive)	1.01 (inactive)	1.03 (inactive)
COC(=O)N(C(=O)N1CO[C@@]2(C(=O)OC)Cc3cc(Cl)ccc3C2=N1)c1ccc(OC(F)(F)F)cc1	1.15	0.998	0.992	0.903	0.975 (inactive)	1.03 (inactive)	1.03 (inactive)	0.945 (inactive)	0.915 (inactive)	0.907 (inactive)	1.03 (inactive)	0.986 (inactive)
NCC(CC(=O)O)c1ccc(Cl)cc1 (configuration not stated) [Baclofen]	1.11	1.17	1	1.33	1.04 (inactive)	1.06 (inactive)	1.1 (inactive)	1.09 (inactive)	0.988 (inactive)	1 (inactive)	1.03 (inactive)	1.11 (inactive)
